Assay outcomes as filed in PubChem.
KCNQ2 inh: inhibitors of rat KCNQ2 potassium channel. O88943. CHO-K1 KCNQ2, FluxOR thallium flux, 20 min; stronger effect = lower value. B-score at 10 µM. 310,000 compounds, 1.1% hits;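 active = fluorescence ratio B-score at most minus 3 library SDs, with starting brightness B-score within 2 library SDs, cut at about -5.5 in these data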
Target sequence (O88943 whole entry, looked up): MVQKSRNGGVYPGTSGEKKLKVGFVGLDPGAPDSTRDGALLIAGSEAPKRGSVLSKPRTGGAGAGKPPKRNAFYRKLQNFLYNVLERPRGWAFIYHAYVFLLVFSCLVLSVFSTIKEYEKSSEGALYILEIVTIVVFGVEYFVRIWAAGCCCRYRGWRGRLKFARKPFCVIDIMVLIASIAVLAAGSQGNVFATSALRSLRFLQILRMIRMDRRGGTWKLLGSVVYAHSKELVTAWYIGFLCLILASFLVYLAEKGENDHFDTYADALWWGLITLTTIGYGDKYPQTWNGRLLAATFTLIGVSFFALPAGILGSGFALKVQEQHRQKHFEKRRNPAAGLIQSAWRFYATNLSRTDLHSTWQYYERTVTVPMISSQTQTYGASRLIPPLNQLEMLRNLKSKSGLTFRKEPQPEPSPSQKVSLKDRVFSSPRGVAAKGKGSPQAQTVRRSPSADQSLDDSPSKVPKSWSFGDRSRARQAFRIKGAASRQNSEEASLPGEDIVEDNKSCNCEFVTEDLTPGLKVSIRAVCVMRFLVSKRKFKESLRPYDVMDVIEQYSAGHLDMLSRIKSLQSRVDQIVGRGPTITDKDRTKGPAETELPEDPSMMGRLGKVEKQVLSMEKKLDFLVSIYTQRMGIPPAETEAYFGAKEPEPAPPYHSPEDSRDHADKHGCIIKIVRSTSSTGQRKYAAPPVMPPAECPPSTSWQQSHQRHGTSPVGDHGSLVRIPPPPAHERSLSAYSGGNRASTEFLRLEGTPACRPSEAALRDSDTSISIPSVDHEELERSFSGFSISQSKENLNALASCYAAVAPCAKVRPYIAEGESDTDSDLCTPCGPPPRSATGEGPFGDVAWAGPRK
KCNQ2 pot: enhances the rat KCNQ2 potassium channel. B-score at 10 µM. 310,000 compounds, 0.54% hits. CHO-K1 KCNQ2, FluxOR thallium flux fluorescence; stronger effect = higher value. O88943. AID 2239;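 active = fluorescence ratio B-score at least 3 SD of library B-scores, with initial fluorescence B-score within 3 of them, cut at about 5.3 in these data; same plate scores as AID 2156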;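 also: B-score of peak minus minimum over baseline fluorescence ratio after K+ and Tl+ stimulus; positive B-score means potentiation of KCNQ2 with more thallium influx and brighter signal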
The depositor's hits bear a star; i = inactive; nt = no result shown. An excerpt weighted towards active compounds, which were near 1.6% of everything screened.

SMILES | KCNQ2 inh | KCNQ2 pot
O=C(CCNc1ccc(Cc2ccncc2)cc1)c1cccc([N+](=O)[O-])c1 | i | nt
Cc1ccc(Cc2cnc(N3C(=N)SC(C)C3=O)s2)cc1 (configuration not stated) | i | 0.46
O=C(c1cccc(-c2nnc(-c3ccccc3)o2)c1)N1CCCCC1 | i | 0.13
Cc1nn2cc(-c3ccc(Cl)cc3)cnc2c1Cl | i | 0.49
N#C/C(=C\c1cc(Cl)ccc1O)C(=O)NC1CCCCC1 | i | nt
O=c1c2ccccc2nc(-c2ccco2)n1/N=C/c1ccco1 | i | 2.8
COc1ccc(Cl)cc1/C=N/NC(=O)c1c(-c2ccccc2)noc1C | -6.2* | -6.2
NNC(=O)c1csc(-c2ccc(C(F)(F)F)cc2Cl)n1 | i | nt
COc1ccc(CN2CCN(CCc3ccccc3)C(CCO)C2)c(Cl)c1OC (configuration not stated) | i | nt
N#Cc1cc([N+](=O)[O-])c(-n2nnc3ccccc32)c([N+](=O)[O-])c1 | -5.7* | -5.7
COC(=O)c1ccc(OCCN2CCCCCC2)cc1 | i | nt
c1ccc(N(c2ccccc2)c2nc(N3CCCC3)nc(-n3ccnc3)n2)cc1 | i | nt
CC1(C(=O)N2CCN(Cc3ccccc3Cl)CC2)CC1(Cl)Cl (configuration not stated) | i | nt
Cc1ccc(Cl)cc1N1CCN(C(=O)C2(S(=O)(=O)c3ccc(Cl)cc3)CC2)CC1 | -6.2* | -6.2
Cc1ccc(NC(=O)CSc2nc(O)c(Cc3ccccc3)c(=O)n2-c2ccccc2)cc1 | i | nt
CCc1ccc(OCC(=O)N2CCN(c3ccccn3)CC2)c(Br)c1 | i | 0.22
Cc1cccc(C)c1NC(=O)C(C)N1CCCCC1 (configuration not stated) | i | 0.04
Cc1ccc2c(C)nc(SC(C(=O)c3ccccc3)c3ccccc3)nc2c1 (configuration not stated) | -6* | -6
CCN1CCSc2ccc(C(=O)NCc3ccccc3Br)cc21 | -6.1* | -6.1
CC(CCc1ccccc1)NC(=O)C(Cc1ccccc1)NS(=O)(=O)c1cccs1 (configuration not stated) | -5.7* | -5.7
O=c1c(-c2ccccc2)c(-c2ccccc2)oc2cc(O)cc(O)c12 | -5.8* | -5.8
Cc1cc(C)c2c(=O)n(CC(=O)NCCCN3CCOCC3)sc2n1 | i | 2.7
O=C(NCCCN1CCOCC1)c1ccc2c(c1)N(Cc1ccc(Cl)cc1)C(=O)c1ccccc1S2=O (configuration not stated) | i | nt
CCOc1ccccc1N(C)S(=O)(=O)c1ccc2c(c1)N(C(C)=O)CCO2 | i | nt
Cc1cc(C(=O)CSc2ccc(F)cc2)cc(C)c1OC(=S)N(C)C | -6* | -6
SMILES | KCNQ2 inh | KCNQ2 pot
Cc1cccc(OCC(=O)Nc2nnc(S(=O)(=O)N3CCCCCC3)s2)c1 | i | 1.5
COc1ccc(CN2C(=O)c3cccnc3C2=O)cc1S(=O)(=O)N(C)c1ccc(C)cc1 | i | 0.15
CC(=O)Oc1c(-c2ccco2)oc2ccccc2c1=O | i | 5.9*
CC(C)[C@H](NC(=O)N1CC(=O)Nc2ccccc21)C(=O)N1CCC(C(=O)O)CC1 | i | nt
Cc1ccc(C(C[N+](=O)[O-])n2nc(C)cc2C)cc1 (configuration not stated) | -7.4* | -7.4
Cc1cccc2nc(-c3cccc(NC(=O)c4ccc(Cl)cc4)c3)cn12 | i | 0.49
N#Cc1ccc(NC(=O)N2CCC(c3nc4c(nnn4Cc4cccc(Cl)c4)c(=O)[nH]3)CC2)cc1 | -7.5* | -7.5
COc1cc(NC(=O)CNC(=O)Cn2ccc3ccccc3c2=O)cc(OC)c1OC | i | 1.5
Cc1ccc(S(=O)(=O)NCc2ccc(C(=O)N3CCN(c4ccc([N+](=O)[O-])cc4)CC3)cc2)cc1 | i | nt
COC(=O)Cc1ccc(N(Cc2ccccc2F)S(=O)(=O)c2ccc(C)cc2)cc1 | -6.6* | -6.6
CC(=O)c1ccc2c(c1)C1C=CCC1C(c1cc3c(cc1Br)OCO3)N2 (configuration not stated) | -7.4* | -7.4
Cc1ccc(-n2c(SCC(=O)Nc3ccc4c5c(cccc35)CC4)nc(O)c(C)c2=O)cc1 | i | 7*
O=C(O)COc1c(-c2ccco2)oc2ccccc2c1=O | i | 2
CSCC(=O)N1CCCC(N2CCN(c3cccc(C(F)(F)F)c3)CC2)C1 (configuration not stated) | -6.8* | -6.8
CNC(=O)c1cc(S(=O)(=O)N2CC(C)OC(C)C2)ccc1N1CCOCC1 (configuration not stated) | i | nt
CC(=O)N(c1ccccc1C)C1CCCC1 | i | 0.01
Cc1ccc(S(=O)(=O)N2CCC(=O)N(C(COCc3cccc(C(F)(F)F)c3)C(C)C)CC2)cc1 (configuration not stated) | i | nt
c1cnc(SCCOc2cccc3ccccc23)nc1 | i | nt
CN(C)c1ncc(C2=C(Cl)C(=O)C(N3CCCC3)=C(Cl)C2=O)s1 | -8.6* | -8.6
